High-throughput results (PubChem BioAssay)
hgDAF-12 ag: H. glycines DAF-12 receptor agonists, primary screen, cell-based, luminescence, HEK293, GAL4 fusion, UAS-luciferase. Nuclear hormone receptor DAF-12 (Heterodera glycines), GAL4 fusion. 370,000 compounds, 1.8% hits. activation, % at 6.8 µM. HEK293 GAL4-hgDAF12 UAS-luciferase reporter, agonist luminescence; normalized to butyrate control;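 active = activation above a cutoff set at the mean of all screened compounds plus 3 SD, cut at about 10% in these data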;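 also: 0% = DMSO wells and 100% = sodium butyrate wells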
DAX1 inh-1: DAX1 (NR0B1) inhibitors on StAR promoter, primary screen, cell-based, luminescence, SF-1 (NR5A1), full-length DAX-1. HEK293T StAR-luciferase reporter, SF-1/DAX-1 repression relief. inhibition, % at 6.8 µM. 370,000 compounds, 1.1% hits. AID 652010, 2013;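 active = inhibition above the mean over all tested compounds plus 3 SD, cut at about 3.6% in these data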;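 also: 0% = DAX-1 cells with DMSO and 100% = cells lacking DAX-1 with DMSO; higher inhibition means more luminescence from relief of DAX-1 repression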
hcDAF12 agonist: H. contortus DAF-12 nuclear receptor activators, primary screen, cell-based, luminescence, HEK293, lit1-tk-luc reporter; HEK293 hcDAF-12 lit1-tk-luc reporter; 0% DMSO, 100% Δ7-dafachronic acid; activation, % at 6.8 µM; 370,000 compounds, 1.4% hits;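 active = activation above the mean of all tested compounds plus 3 SD, cut at about 5.5% in these data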;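 also: 100% = response to 3 µM Δ7-dafachronic acid high control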
DAX1 inh-2: DAX1 (NR0B1) inhibitors, primary screen, cell-based, HEK293, Gal4-DAX1, luciferase luminescence | Nuclear receptor subfamily 0 group B member 1 (Homo sapiens), P51843 | HEK293 Gal4-DAX1 luciferase reporter | inhibition, % at 6.75 µM | 340,000 compounds, 0.99% hits;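 active = inhibition above the mean over all tested compounds plus 3 SD, cut at about 4.2% in these data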;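 also: 0% = DAX1-transfected cells with DMSO and 100% = empty-vector control cells with DMSO; inhibition shows as a rise in luminescence from relieved DAX1 repression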
Target sequence (P51843 207-470 limits assumed): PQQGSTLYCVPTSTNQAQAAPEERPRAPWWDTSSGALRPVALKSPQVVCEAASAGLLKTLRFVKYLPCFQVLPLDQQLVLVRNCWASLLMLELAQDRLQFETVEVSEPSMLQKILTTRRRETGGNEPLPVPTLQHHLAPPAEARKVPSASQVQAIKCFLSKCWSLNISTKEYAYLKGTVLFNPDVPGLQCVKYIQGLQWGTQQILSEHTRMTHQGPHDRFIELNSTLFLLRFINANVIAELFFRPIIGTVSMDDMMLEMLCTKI
ssDAF12 agonist: S. stercoralis DAF-12 nuclear receptor activators, primary screen, cell-based, luminescence, HEK293, GRIP1 co-expression, lit1-tk-luc. AID 652126, 2013. Nuclear hormone receptor DAF-12 (Strongyloides stercoralis). activation, % at 6.8 µM. HEK293 ssDAF-12/GRIP1 lit1-tk-luc reporter; % of 3 µM dafachronic acid response. 370,000 compounds, 1% hits;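 active = activation above the mean over all tested compounds plus 3 SD, cut at about 0.9% in these data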;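 also: 0% = DMSO-only wells and 100% = 3 µM delta7-dafachronic acid wells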
DAX1 inh confirm: DAX1 (NR0B1) inhibitors relieving SF-1 repression, confirmation, cell-based, luminescence, HEK293T, full-length DAX-1, SF-1 activated StAR promoter. inhibition, % at 6.8 µM. shares compounds with DAX1 inh-1. HEK293T StAR-promoter luciferase reporter, SF-1/DAX-1 repression. 2,400 compounds, 87% hits. AID 652134, 2013;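 active = inhibition above the average of every tested compound plus 3 SD, cut at about 3.8% in these data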;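 also: 0% = DAX-1 cells with DMSO and 100% = no DAX-1 control cells with DMSO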
SF1 AF2mut Luc: StAR reporter signal changes without DAX1, counter-screen for DAX1 inhibitor project, cell-based, luminescence, AF-2 mutant SF-1, transactivation | shares compounds with DAX1 inh-1 | HEK293 StAR-luciferase, SF-1 AF2 mutant | inhibition, % at 6.8 µM | 2,400 compounds, 78% hits;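 active = inhibition above the mean of all tested compounds plus 3 SD, cut at about 3% in these data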;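 also: 0% = DAX-1 transfected cells with DMSO and 100% = cells without DAX-1 with DMSO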
LXRb hcDAF ctr: LXR agonists, Gal4 luciferase reporter, confirmation, counter-screen for hcDAF-12 agonist project, cell-based, luminescence, HEK293, H. contortus campaign. shares compounds with hcDAF12 agonist. HEK293 Gal4-LXR tk-luc reporter, 24 h; normalized: DMSO 0%, positive control 100%. activation, % at 6.8 µM. 3,400 tested, under 10 active. AID 743027, 2013;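 active = mean percent activation of the reporter above a cutoff set as the average over tested compounds plus their standard deviation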
Target sequence (P55055 whole entry, looked up, the tested form may be a part): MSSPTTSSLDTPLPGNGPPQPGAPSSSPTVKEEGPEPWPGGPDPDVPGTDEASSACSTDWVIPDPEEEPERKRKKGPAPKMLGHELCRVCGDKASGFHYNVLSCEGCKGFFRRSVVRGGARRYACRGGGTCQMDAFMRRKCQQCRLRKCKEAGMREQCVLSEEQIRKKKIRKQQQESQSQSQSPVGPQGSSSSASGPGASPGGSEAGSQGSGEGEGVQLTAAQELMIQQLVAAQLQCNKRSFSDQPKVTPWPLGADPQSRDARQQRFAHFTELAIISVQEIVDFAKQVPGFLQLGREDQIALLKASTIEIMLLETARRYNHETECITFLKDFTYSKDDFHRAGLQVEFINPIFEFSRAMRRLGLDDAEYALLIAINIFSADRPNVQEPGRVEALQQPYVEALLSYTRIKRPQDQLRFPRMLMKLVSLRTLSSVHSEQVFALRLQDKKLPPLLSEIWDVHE
hcDAF12 conf: H. contortus DAF-12 receptor agonists, confirmation, cell-based, luminescence, HEK293, lit1-tk-luc, triplicate. shares compounds with hcDAF12 agonist. HEK293 hcDAF-12 lit1-tk-luc reporter; % of Δ7-dafachronic acid response. activation, % at 6.8 µM. 3,400 compounds, 61% hits. AID 743032, 2013;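 active = mean activation across triplicate tests above the threshold derived from the earlier primary screen, cut at about 5.5% in these data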;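 also: 0% = DMSO only wells and 100% = 3 µM Δ7-dafachronic acid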
hgDAF12 ag: H. glycines DAF-12 receptor agonists, confirmation, cell-based, luminescence, HEK293, GAL4-LBD fusion. HEK293 GAL4-hgDAF12 luciferase reporter, agonist mode; percent of butyrate response. 3,300 compounds, 80% hits. activation, % at 6.8 µM. shares compounds with hgDAF-12 ag;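 active = mean activation over triplicate wells above the hit cutoff derived from the earlier primary screen, cut at about 11% in these data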;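 also: 0% = DMSO low control and 100% = 2 mM sodium butyrate high control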
LXRb DAF12 ctr: LXR agonists, Gal4 luciferase reporter, confirmation, counter-screen for hgDAF-12 agonist project, cell-based, luminescence, HEK293, H. glycines campaign. 3,300 tested, under 10 active. activation, % at 6.8 µM. AID 743051, 2013. shares compounds with hgDAF-12 ag. 24 h;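 active = mean activation of the triplicate above a set limit carried over from the primary screen, none filed active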
* marks the source's active call; other numbers are inactive results. Rows were chosen to be rich in hits. Some 4.1% of all compounds tested hit in one or more screens of this group.

`Cc1ccc(NC(=O)/C(Cl)=C\c2ccccc2)cc1` gave hgDAF-12 ag 16.6*, DAX1 inh-1 6.5*, hcDAF12 agonist 6.4*, DAX1 inh-2 -0.4, ssDAF12 agonist 1.6*, DAX1 inh confirm 18.1*, SF1 AF2mut Luc 8.1*, hgDAF12 ag 20.5* and LXRb DAF12 ctr 1.3.
`CN(C(=O)/C=C/c1cnc2ccccc2c1)C1CCCCC1` gave hgDAF-12 ag 17.3*, DAX1 inh-1 7.8*, hcDAF12 agonist 8.1*, DAX1 inh-2 -0.7, ssDAF12 agonist 0.9*, DAX1 inh confirm 17.2*, SF1 AF2mut Luc 9.9*, LXRb hcDAF ctr 1.1, hcDAF12 conf 6.3*, hgDAF12 ag 14.8* and LXRb DAF12 ctr 0.8.
Screening CCN(CC)C(=O)CC[C@@H]1CC[C@]2(CCCN(Cc3ccccc3)C2)O1 returned hgDAF-12 ag 0.3, DAX1 inh-1 0.1, hcDAF12 agonist -0.2 and ssDAF12 agonist -0.6.
Screening O=C(Nc1nc2ccccc2s1)NC1CCCCC1 returned hgDAF-12 ag 17.8*, DAX1 inh-1 6.1*, hcDAF12 agonist 6.1*, DAX1 inh-2 7.1*, ssDAF12 agonist -0.3, DAX1 inh confirm 10.3*, SF1 AF2mut Luc 6.0*, hgDAF12 ag 18.7* and LXRb DAF12 ctr 1.0.
For C[C@H]1Cn2nnc(-c3ccccc3)c2Cn2c3ccccc3c(=O)n21 the results were hgDAF-12 ag 1.0, DAX1 inh-1 -1.4, hcDAF12 agonist -0.7 and ssDAF12 agonist -0.7.
For Nc1[nH]c(C(=O)c2ccccc2)c(-c2ccc3c(c2)OCO3)c1C(=O)NCCc1c[nH]c2ccccc12 the results were hgDAF-12 ag -2.5, DAX1 inh-1 -0.2, hcDAF12 agonist -0.8 and ssDAF12 agonist -1.1.
O=C(Nc1ccc2ccccc2c1)c1ccccc1Cl was read as hgDAF-12 ag 13.6*, DAX1 inh-1 13.0*, hcDAF12 agonist 9.3*, DAX1 inh-2 2.3, ssDAF12 agonist 2.3*, DAX1 inh confirm 16.9*, SF1 AF2mut Luc 9.2*, LXRb hcDAF ctr 1.9, hcDAF12 conf 7.7*, hgDAF12 ag 22.1* and LXRb DAF12 ctr 1.1.
`Cc1cc(/C=C(\C#N)C(=O)NC2CCCCCC2)c(C)[nH]1` gave hgDAF-12 ag 3.6, DAX1 inh-1 0.8, hcDAF12 agonist 3.0, DAX1 inh-2 -0.4 and ssDAF12 agonist -1.3.
`C=C(C)C(=O)Nc1ccc2nn(-c3ccccc3O)nc2c1` gave hgDAF-12 ag 20.4*, DAX1 inh-1 7.9*, hcDAF12 agonist 8.0*, DAX1 inh-2 2.2, ssDAF12 agonist 1.6*, DAX1 inh confirm 13.4*, SF1 AF2mut Luc 7.7*, LXRb hcDAF ctr 2.0, hcDAF12 conf 10.1*, hgDAF12 ag 20.3* and LXRb DAF12 ctr 1.0.
O=C(N/N=C/c1ccccn1)c1ccc(NC(=O)c2ccc(F)cc2)cc1 was read as hgDAF-12 ag -2.0, DAX1 inh-1 -1.0, hcDAF12 agonist 1.0, DAX1 inh-2 -1.9 and ssDAF12 agonist -0.9.
For Cc1cc(N(C)C)ccc1N=Nc1ccc(N)cc1 the results were hgDAF-12 ag 3.9, DAX1 inh-1 -0.1, hcDAF12 agonist 1.1, DAX1 inh-2 2.7 and ssDAF12 agonist -0.7.
`O=C(Nc1nc2ccccc2[nH]1)c1cccs1` gave hgDAF-12 ag 14.5*, DAX1 inh-1 6.6*, hcDAF12 agonist 3.8, DAX1 inh-2 0.7, ssDAF12 agonist 0.3, DAX1 inh confirm 4.6*, SF1 AF2mut Luc 4.6*, hgDAF12 ag 12.9* and LXRb DAF12 ctr 0.7.
N#Cc1ccsc1NC(=O)COC(=O)c1ccc(NC(N)=O)cc1 was read as hgDAF-12 ag 16.8*, DAX1 inh-1 6.0*, hcDAF12 agonist 8.0*, DAX1 inh-2 1.2, ssDAF12 agonist 0.5, DAX1 inh confirm 9.7*, SF1 AF2mut Luc 7.1*, LXRb hcDAF ctr 0.8, hcDAF12 conf 5.6*, hgDAF12 ag 15.5* and LXRb DAF12 ctr 0.6.
CC1CCc2nc(NC(=O)C3CC3)sc2C1 (stereo unspecified) was read as hgDAF-12 ag 5.9, DAX1 inh-1 1.8, hcDAF12 agonist 3.7, DAX1 inh-2 0.7 and ssDAF12 agonist -0.3.
O=S(=O)(Nc1nc2ccccc2nc1N1CCN(c2ccccn2)CC1)c1ccc(Cl)cc1 was read as hgDAF-12 ag 2.3, DAX1 inh-1 0.5, hcDAF12 agonist 0.4, DAX1 inh-2 1.4 and ssDAF12 agonist -0.6.
For O=C(C=NNc1ccccc1)c1ccccc1 the results were hgDAF-12 ag 28.7*, DAX1 inh-1 7.3*, hcDAF12 agonist 11.9*, DAX1 inh-2 4.5*, ssDAF12 agonist 1.8*, DAX1 inh confirm 17.0*, SF1 AF2mut Luc 9.1*, LXRb hcDAF ctr 2.0, hcDAF12 conf 11.9*, hgDAF12 ag 24.0* and LXRb DAF12 ctr 1.1.
